# Measured values reported in the supplement of paper PMC13380429.
# What was measured:
# [1] = test system: Vero E6 infected with SARS-CoV-2; assay: morphology score (similarity to uninfected cells); higher = more like uninfected cells; conditions: 24 h
# [2] = test system: Vero E6 infected with SARS-CoV-2; assay: SARS-CoV-2 infection rate relative to infected DMSO; higher = more infection, active = 60 or less; conditions: 24 h
SMILES,morphology score [1],SARS-CoV-2 infection rate [2]
CCCCCCCCCCCCc1ccc(S(=O)(=O)Nc2nncs2)cc1 (10 µM),0.158,93% (inactive)
O=C(O)CN1C(=O)c2cccc3cccc(c23)C1=O [alrestatin] (10 µM),0.0519,106% (inactive)
O=C(NCC(=O)N1CCCC1)Nc1ccc2cnccc2c1 (10 µM),0.182,98% (inactive)
Fc1cc(F)c2c(c1)[C@H]1C=CC[C@H]1C(c1cccnc1)N2 (stereo partly specified) [Golgicide A] (0.833333 µM),0.281,104% (inactive)
CN1CCc2nc(C(=O)N[C@@H]3C[C@@H](C(=O)N(C)C)CC[C@@H]3NC(=O)C(=O)Nc3ccc(Cl)cn3)sc2C1 [edoxaban] (10 µM),0.0662,94.5% (inactive)
COC(=O)c1cc(OC)c2c(c1-c1c(CO)cc(OC)c3c1OCO3)OCO2 [bicyclol] (10 µM),0.199,88% (inactive)
CC(C)NCC(O)c1ccc([N+](=O)[O-])cc1 (stereo unspecified) [nifenalol] (10 µM),-0.141,118% (inactive)
C[C@]12C[C@H](O)[C@H]3[C@@H](CCC4=CC(=O)CC[C@@]43C)[C@@H]1CC[C@@H]2C(=O)CO [corticosterone] (10 µM),0.0999,110% (inactive)
C=C[C@@H]1C[C@]1(NC(=O)[C@@H]1C[C@@H]2CN1C(=O)[C@H](C(C)(C)C)NC(=O)O[C@@H]1C[C@H]1CCCCCc1nc3ccc(OC)cc3nc1O2)C(=O)NS(=O)(=O)C1CC1 [grazoprevir] (10 µM),0.0897,109% (inactive)
CN1C[C@@H]2CN(c3ccc(-c4ccccc4)nn3)C[C@@H]2C1 (10 µM),0.149,91% (inactive)
C[C@@H]1NC(=O)[C@@H](N)CNC(=O)[C@H](C2CCNC(=N)N2)NC(=O)/C(=C/NC(N)=O)NC(=O)[C@H](CNC(=O)CC(N)CCCN)NC1=O.N=C1NCC[C@H]([C@@H]2NC(=O)/C(=C/NC(N)=O)NC(=O)[C@H](CNC(=O)C[C@@H](N)CCCN)NC(=O)[C@H](CO)NC(=O)[C@@H](N)CNC2=O)N1 [capreomycin] (10 µM),0.148,100% (inactive)
COc1ccc(F)c(F)c1C(=O)c1cnc(NC2CCN(S(C)(=O)=O)CC2)nc1N (10 µM),-0.352,118% (inactive)
COc1ccc([C@@H]2CC(=O)c3c(O)cc(O)cc3O2)cc1O [hesperetin] (10 µM),0.0387,107% (inactive)
O=C1NCC2(CCN(CCc3ccccc3)CC2)O1 [fenspiride] (10 µM),0.208,101% (inactive)
CCc1cc(O)c(Oc2ccc(C(N)=O)cc2F)cc1F (10 µM),0.0909,95.5% (inactive)
C=CCNc1nc(NCC=C)nc(N2CCN(C(c3ccc(F)cc3)c3ccc(F)cc3)CC2)n1 [almitrine] (10 µM),0.136,101% (inactive)
NCC(=O)CCC(=O)O [5-aminolevulinic-acid] (10 µM),0.0459,113% (inactive)
C=C[C@H]1CN2CC[C@H]1C[C@H]2[C@H](O)c1ccnc2ccccc12 [cinchonidine] (10 µM),-0.111,112% (inactive)
COC(=O)/C=C/c1cccc(N(Cc2ccc(-c3ccc(N(C)C)cc3)cc2)C(=O)C2CCCCC2)c1 [fexaramine] (10 µM),0.272,86% (inactive)
C[C@H]1N=C(N(C)C)N=C(N)N1 [imeglimin] (10 µM),0.0246,99% (inactive)
CC[C@H]1OC(=O)C[C@@H](O)[C@H](C)[C@@H](O[C@@H]2O[C@H](C)C[C@H](N(C)C)[C@H]2O)[C@@H](CC=O)C[C@@H](C)C(=O)/C=C/[C@]2(C)O[C@H]2[C@@H]1C [rosamicin] (10 µM),0.129,96% (inactive)
Cc1c(N)nc([C@H](CC(N)=O)NC[C@H](N)C(N)=O)nc1C(=O)N[C@H](C(=O)N[C@H](C)[C@@H](O)[C@H](C)C(=O)N[C@H](C(=O)NCCc1nc(-c2nc(C(=O)NCCCNCCCCN)cs2)cs1)[C@@H](C)O)[C@@H](O[C@@H]1O[C@@H](CO)[C@@H](O)[C@H](O)[C@@H]1O[C@@H]1O[C@H](CO)[C@@H](O)[C@H](OC(N)=O)[C@@H]1O)c1cnc[nH]1 [bleomycetin] (0.833333 µM),0.128,111% (inactive)
O=C(NCNC(=O)NC1C(=O)NC(=O)N1CO)NC1C(=O)NC(=O)N1CO (stereo unspecified) [imidurea] (10 µM),-0.0758,108% (inactive)
